In paper PMC7862700, “An all-to-all approach to the identification of sequence-specific readers for epigenetic DNA modifications on cytosine”:

Tests used:
Assay in all cases: DAPPL (digital affinity profiling via proximity ligation, sequencing); 10 mM Tris-HCl pH 7.5, 50 mM NaCl, 1 mM DTT, 4% glycerol, room temperature, 30 min; GST-TFs on glutathione beads, 16-mer random dsDNA library, 0.1% formaldehyde crosslink after washing; high values mean tight binding
Conditions in all cases: protein: recombinant; tags: N-terminal GST; dsDNA, one strand shown
ETV2 = target: T1, ETV2 (Homo sapiens, UniProt O00321 1-342)
T1 sequence: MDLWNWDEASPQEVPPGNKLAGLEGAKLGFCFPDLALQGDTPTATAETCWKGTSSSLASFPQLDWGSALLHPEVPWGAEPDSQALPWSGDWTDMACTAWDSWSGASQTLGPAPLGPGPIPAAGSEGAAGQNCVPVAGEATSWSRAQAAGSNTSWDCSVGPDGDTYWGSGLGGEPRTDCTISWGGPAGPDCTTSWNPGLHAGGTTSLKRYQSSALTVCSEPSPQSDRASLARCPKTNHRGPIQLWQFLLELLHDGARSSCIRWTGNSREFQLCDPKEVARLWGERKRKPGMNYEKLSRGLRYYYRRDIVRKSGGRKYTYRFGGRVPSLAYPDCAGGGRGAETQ
Method in brief: (§1)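 Pools were built from human transcription factors expressed in yeast as GST fusions, captured on glutathione beads and DNA-barcoded, along with a tag-only sample. Incubation with 200 nmole of a 16-mer random double-stranded DNA library lasted 30 min at room temperature in Tris/NaCl/DTT/glycerol buffer, and was followed by washing, 0.1% formaldehyde crosslinking, proximity ligation, PCR amplification and Illumina NextSeq500 sequencing. Binding signal is the quotient of each hexamer's read frequency for a factor and its frequency for the tag-only sample.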

ELF3 = target: T2, ELF3 (Homo sapiens, UniProt P78545 1-371)
T2 sequence: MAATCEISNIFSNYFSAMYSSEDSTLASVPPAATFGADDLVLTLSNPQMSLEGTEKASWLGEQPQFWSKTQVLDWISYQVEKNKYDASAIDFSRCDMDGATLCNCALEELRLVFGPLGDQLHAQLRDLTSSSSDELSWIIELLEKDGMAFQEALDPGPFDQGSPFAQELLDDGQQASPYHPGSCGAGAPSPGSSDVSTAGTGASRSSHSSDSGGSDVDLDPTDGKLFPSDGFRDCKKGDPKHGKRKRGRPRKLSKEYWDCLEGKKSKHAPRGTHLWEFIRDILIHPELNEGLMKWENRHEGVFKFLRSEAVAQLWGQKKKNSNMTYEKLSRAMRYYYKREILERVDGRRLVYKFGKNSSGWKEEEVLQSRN
Method in brief: as §1

ETV1 = ETV1 (Homo sapiens, UniProt P50549 1-477)
ETV1, sequence (P50549 whole entry): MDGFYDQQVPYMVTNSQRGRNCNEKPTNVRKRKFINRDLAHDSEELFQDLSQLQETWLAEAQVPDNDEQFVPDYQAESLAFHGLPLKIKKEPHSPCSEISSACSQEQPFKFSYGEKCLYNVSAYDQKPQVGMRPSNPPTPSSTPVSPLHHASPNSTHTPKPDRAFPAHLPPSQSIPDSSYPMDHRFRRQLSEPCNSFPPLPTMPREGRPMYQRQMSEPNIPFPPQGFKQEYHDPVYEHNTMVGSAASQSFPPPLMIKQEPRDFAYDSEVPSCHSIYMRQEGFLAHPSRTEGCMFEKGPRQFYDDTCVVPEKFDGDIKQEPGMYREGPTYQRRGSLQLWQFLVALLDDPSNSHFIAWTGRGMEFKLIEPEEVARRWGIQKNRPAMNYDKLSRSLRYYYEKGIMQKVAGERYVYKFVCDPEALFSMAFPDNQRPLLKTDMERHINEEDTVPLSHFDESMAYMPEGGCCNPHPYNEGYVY
Method in brief: as §1

ERF = target: T3, ERF (Homo sapiens, UniProt P50548 1-548)
T3 sequence: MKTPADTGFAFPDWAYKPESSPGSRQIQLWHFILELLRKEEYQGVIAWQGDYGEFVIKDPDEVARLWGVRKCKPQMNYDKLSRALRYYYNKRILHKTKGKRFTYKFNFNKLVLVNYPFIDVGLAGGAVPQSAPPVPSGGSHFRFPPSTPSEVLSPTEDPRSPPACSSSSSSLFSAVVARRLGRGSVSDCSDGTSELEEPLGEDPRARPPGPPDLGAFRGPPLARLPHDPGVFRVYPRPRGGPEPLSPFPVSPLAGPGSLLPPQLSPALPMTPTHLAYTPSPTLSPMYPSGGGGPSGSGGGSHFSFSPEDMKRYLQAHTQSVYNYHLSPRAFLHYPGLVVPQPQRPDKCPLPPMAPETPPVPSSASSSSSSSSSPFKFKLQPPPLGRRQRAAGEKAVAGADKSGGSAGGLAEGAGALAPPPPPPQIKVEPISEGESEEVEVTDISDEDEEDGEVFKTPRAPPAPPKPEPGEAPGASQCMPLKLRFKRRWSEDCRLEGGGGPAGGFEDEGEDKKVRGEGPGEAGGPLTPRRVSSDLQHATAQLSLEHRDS
Method in brief: as §1

ETV3L = target: T4, ETV3L (Homo sapiens, UniProt Q6ZN32 1-361)
T4 sequence: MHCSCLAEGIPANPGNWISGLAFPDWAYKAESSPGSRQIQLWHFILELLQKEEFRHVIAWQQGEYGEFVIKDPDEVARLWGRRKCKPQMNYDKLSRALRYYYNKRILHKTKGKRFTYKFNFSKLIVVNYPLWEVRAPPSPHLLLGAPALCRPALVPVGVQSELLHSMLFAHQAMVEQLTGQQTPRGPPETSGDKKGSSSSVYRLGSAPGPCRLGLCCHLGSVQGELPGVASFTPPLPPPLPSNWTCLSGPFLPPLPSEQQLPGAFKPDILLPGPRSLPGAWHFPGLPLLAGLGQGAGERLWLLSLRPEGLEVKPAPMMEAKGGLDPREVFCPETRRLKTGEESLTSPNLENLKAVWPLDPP
Method in brief: as §1

ETS2 = target: T5, ETS2 (Homo sapiens, UniProt P15036 1-469)
T5 sequence: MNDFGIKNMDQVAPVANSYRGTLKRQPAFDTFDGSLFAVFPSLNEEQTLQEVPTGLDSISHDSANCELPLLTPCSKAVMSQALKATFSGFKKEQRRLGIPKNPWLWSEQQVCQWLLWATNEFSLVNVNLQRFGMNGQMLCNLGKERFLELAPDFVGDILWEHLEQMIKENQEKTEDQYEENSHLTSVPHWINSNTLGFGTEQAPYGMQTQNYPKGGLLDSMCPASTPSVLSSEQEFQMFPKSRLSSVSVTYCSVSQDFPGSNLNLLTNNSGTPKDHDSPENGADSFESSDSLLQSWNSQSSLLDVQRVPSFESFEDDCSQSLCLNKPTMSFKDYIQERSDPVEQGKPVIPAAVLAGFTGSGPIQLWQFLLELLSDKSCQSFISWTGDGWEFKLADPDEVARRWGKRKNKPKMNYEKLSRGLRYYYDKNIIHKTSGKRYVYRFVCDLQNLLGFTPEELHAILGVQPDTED
Method in brief: as §1

SPDEF = target: T6, SPDEF (Homo sapiens, UniProt O95238 1-335)
T6 sequence: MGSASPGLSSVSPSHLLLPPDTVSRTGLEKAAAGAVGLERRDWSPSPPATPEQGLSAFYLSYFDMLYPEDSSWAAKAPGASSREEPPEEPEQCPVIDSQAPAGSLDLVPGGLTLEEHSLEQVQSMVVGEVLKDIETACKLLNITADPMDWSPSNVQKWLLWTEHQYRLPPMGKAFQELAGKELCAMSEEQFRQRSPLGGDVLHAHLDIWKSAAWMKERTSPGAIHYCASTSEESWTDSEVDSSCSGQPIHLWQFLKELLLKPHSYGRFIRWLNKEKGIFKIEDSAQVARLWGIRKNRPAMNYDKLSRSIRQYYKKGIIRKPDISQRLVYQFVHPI
Method in brief: as §1

ETV7 = target: T7, ETV7 (Homo sapiens, UniProt Q9Y603 1-341)
T7 sequence: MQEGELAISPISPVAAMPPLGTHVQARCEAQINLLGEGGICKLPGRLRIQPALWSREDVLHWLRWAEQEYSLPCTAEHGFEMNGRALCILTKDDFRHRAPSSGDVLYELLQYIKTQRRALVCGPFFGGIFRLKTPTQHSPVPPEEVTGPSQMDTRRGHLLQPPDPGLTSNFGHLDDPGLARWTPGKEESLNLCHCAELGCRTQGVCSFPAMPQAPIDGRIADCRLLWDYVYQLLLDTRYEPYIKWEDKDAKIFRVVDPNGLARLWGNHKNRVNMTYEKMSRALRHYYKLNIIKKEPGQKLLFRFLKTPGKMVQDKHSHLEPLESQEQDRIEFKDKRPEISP
Method in brief: as §1

ETV3 = target: T8, ETV3 (Homo sapiens, UniProt P41162-2 1-143)
T8 sequence: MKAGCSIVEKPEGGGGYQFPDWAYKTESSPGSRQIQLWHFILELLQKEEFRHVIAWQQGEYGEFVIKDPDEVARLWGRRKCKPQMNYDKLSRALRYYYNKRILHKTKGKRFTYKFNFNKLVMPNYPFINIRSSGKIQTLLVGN
Method in brief: as §1

ETV6 = ETV6 (Homo sapiens, UniProt P41212 1-452)
ETV6, sequence (P41212 whole entry): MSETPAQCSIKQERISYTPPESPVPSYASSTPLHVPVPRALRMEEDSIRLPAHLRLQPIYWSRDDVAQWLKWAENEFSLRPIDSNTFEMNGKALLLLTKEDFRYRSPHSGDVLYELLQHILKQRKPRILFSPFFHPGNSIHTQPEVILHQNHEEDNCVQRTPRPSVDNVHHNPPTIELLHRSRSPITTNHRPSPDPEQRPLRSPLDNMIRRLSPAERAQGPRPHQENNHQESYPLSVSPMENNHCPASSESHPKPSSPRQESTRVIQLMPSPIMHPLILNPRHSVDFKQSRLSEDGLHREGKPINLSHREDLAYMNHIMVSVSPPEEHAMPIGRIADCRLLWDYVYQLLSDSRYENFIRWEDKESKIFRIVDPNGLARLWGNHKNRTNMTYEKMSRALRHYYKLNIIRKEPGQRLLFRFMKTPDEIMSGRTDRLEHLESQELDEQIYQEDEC
Method in brief: as §1

Q: With CCCCCC as the sequence, how does the binding signal (ETV2) read?
A: 1.26 fold enrichment (6-mer frequency, TF over GST control)

Q: And the binding signal (ELF3)?
A: 1.28 fold enrichment (6-mer frequency, TF over GST control)

Q: And the binding signal (ETV1)?
A: 1.11 fold enrichment (6-mer frequency, TF over GST control)

Q: And the binding signal (ERF)?
A: 1.05 fold enrichment (6-mer frequency, TF over GST control)

Q: And the binding signal (ETV3L)?
A: 1.07 fold enrichment (6-mer frequency, TF over GST control)

Q: And the binding signal (ETS2)?
A: 1.1 fold enrichment (6-mer frequency, TF over GST control)

Q: And the binding signal (SPDEF)?
A: 1.08 fold enrichment (6-mer frequency, TF over GST control)

Q: What about the binding signal (ETV7) of the same sequence?
A: 1.13 fold enrichment (6-mer frequency, TF over GST control)

Q: And the binding signal (ETV3)?
A: 1.14 fold enrichment (6-mer frequency, TF over GST control)

Q: And the binding signal (ETV6)?
A: 1.06 fold enrichment (6-mer frequency, TF over GST control)
